Compounds without any hit were thinned out: in the full panel of roughly 83,000, 20% have a hit.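 For each line, cells grew in 96-well plates with the test compound present at a single concentration for 48 hours.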 A number with no mark means an inactive call. Active and inactive are the calls of the source. How the source made its calls: active means growth percent below 10; inactive means the rest.

This experiment deals with NCI/ADR-RES ovarian. Kind of experiment: NCI-60 one-dose screen, 48 h (100 = growth as untreated, 0 = no growth, -100 = all killed). The following applies: 10 µM unless noted.
In the case of `C#CCNC(=O)CC[C@]1(C)[C@H]2CC[C@@H]3[C@@H]([C@@](C)(O)CCC=C(C)C)CC[C@@]3(C)[C@]2(C)CC[C@H]1C(=C)C`, the growth was 53.6% [100 µM]. As for `CC1(C)CC[C@]2(C(=O)O)CC[C@]3(C)C(=CC[C@@H]4[C@@]5(C)C/C(=C/c6ccco6)C(=O)C(C)(C)[C@@H]5CC[C@]43C)[C@@H]2C1`, the figure is -12.6% [100 µM] (active); as for `C=C(C)[C@@H]1CC[C@]2(C(=O)O)CC[C@]3(C)[C@H](CC[C@@H]4[C@@]5(C)C/C(=C/c6ccco6)C(=O)C(C)(C)[C@@H]5CC[C@]43C)[C@@H]12`, -43.8% [100 µM] (active); as for `C[n+]1cccc(NC(=O)c2ccc3ccc4ccc(C(=O)Nc5ccc[n+](C)c5)nc4c3n2)c1`, 101%. As for `Cc1ccc(S(=O)(=O)N/N=C2\CC3CCC2(C)C3(C)C)cc1` (stereo unspecified), the figure is 213%. As for `CCOC(=O)c1nn(C2CCCCO2)c2ccc(NC(=O)Cn3nnc4ccccc43)cc12` (stereo unspecified), the figure is 104%.

In the case of `Cn1cc(-c2nnc(-c3cn(C)c4ncc(Br)cc34)o2)c2ccccc21`, the growth was 68.9%. For `O=C(Nc1ccc(Oc2ccc(F)cc2)c(Cl)c1)c1cccnn1`, the growth was 69.4%. Then `Cc1ccc2c(n1)C(=O)C(Cl)=C(Nc1ccc(N3CCN(C)CC3)cc1)C2=O`, with 27.6%. Regarding `c1cc2ccc1CNCCN1CCNCc3ccc(cc3)Oc3ccc(cc3)CNCCN(CCNCc3ccc(cc3)O2)CCNCc2ccc(cc2)Oc2ccc(cc2)CNCC1`, the growth is 103%. With `CCCCCCCCN(CCCCCCCC)CC(O)c1ccc(Cl)c(C)c1Cl` (stereo unspecified), the growth was 89.6%.

These data come from PubChem BioAssay (NCI).
